# Experimental data from the supplement of paper PMC11624193, “Coupling cellular drug-target engagement to downstream pharmacology with CeTEAM” (Nature Communications, 2024).
# Structures can show the parent of a compound that is named as a salt. Values without a mark were called inactive.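 The calls were made as follows: active = log2 fold change beyond 2 SD from the library mean after excluding viability outliers; inactive = within 2 SD.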
# Molecular target: PARP1 L713F-nLuc biosensor (HCT116) (UniProt P09874)
# Test: PARP1 L713F-nLuc/akaLuc ratio relative to DMSO control (biosensor stabilization) (fold change); higher = more PARP1 biosensor stabilization (target engagement / stabilizer), active = hit call of the paper
# Conditions: stock concentration (mM; final µM = stock mM x 1): 10; 24 h
# Sequence of PARP1 L713F-nLuc biosensor (HCT116) (P09874 whole entry L713F, looked up): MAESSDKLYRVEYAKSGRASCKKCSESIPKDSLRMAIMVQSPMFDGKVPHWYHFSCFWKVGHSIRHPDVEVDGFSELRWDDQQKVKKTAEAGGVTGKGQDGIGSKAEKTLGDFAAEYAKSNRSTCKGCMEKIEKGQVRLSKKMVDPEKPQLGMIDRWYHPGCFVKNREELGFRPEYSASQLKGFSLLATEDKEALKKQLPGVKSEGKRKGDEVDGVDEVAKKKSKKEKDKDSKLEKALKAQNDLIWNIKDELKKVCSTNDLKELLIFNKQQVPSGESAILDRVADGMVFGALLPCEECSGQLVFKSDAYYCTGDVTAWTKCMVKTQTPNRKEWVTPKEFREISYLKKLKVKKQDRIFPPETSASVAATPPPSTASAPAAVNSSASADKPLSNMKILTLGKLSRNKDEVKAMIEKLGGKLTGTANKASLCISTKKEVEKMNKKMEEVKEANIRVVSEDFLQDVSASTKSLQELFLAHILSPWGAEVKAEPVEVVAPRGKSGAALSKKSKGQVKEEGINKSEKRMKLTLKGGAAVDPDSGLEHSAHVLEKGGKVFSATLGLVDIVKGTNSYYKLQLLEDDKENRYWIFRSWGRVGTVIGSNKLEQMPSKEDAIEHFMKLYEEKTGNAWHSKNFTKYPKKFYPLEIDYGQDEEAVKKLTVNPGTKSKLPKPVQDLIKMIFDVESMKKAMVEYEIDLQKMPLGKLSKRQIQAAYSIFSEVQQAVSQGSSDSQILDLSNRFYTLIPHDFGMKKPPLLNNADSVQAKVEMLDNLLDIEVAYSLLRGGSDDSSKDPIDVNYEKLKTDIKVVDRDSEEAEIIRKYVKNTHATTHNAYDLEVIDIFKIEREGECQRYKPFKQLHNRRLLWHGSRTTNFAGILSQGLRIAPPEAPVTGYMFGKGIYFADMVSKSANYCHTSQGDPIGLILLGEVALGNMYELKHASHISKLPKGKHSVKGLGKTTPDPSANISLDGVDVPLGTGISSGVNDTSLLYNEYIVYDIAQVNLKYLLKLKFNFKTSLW
row,SMILES,PARP1 L713F-nLuc/akaLuc ratio
1,Cc1cnc(Nc2ccc(OCCN3CCCC3)cc2)nc1Nc1cccc(S(=O)(=O)NC(C)(C)C)c1,0.333 (active)
2,NC(=O)c1cccc(-c2cccc(OC(=O)NC3CCCCC3)c2)c1,1.05
3,N#Cc1cc(F)cc(Oc2ccc(S(=O)(=O)C(F)F)c3c2CC(F)(F)C3O)c1 (racemic),0.759
4,CC(C)c1c(-c2ccccc2)nc2c(C#N)c[nH]n2c1=O,0.786
5,CCCCNC(=N)NC(=N)N [Buformin (hydrochloride)],0.782
6,COc1nc(N)nc2c1ncn2[C@@H]1O[C@H](CO)[C@@H](O)[C@@H]1O [Nelarabine],1.15
7,COC(=O)c1cc(CN2CCN(C(=N)N)CC2)cc(C(=O)N2CCN(C(=O)c3ccc(C(=N)N)cc3)CC2)c1 [CBB1007 (trihydrochloride)],0.723
8,COc1cccc2c1c(O)c(C(=O)N(C)c1ccc(C(F)(F)F)cc1)c(=O)n2C [Tasquinimod],1.12
9,CCNC(=O)C#Cc1ccc2c(C(=Nc3ccc(CN(C)C)cc3)c3ccccc3)c(O)[nH]c2c1,0.604
10,O=C(O)CNC(=O)c1c(O)c2ccccc2n(OCC2CC2)c1=O [Desidustat],0.943
11,O=C(NCCCc1ccccc1)c1cccc(-c2cc(O)c3ncccc3c2)c1,0.729
12,COc1nn(C)cc1Nc1nccc(-c2c[nH]c3c(NC(=O)[C@@H](C)N4CCN(C)CC4)cccc23)n1 [Golidocitinib],0.637
13,Nc1c(S(=O)(=O)c2ccccc2)c2nc3ccccc3nc2n1-c1ccc(F)cc1,1.04
14,COc1ccc(C2(CNC(=O)c3ccc(NC(=O)c4ccco4)cc3)CCOCC2)cc1,1.23
15,CC(C)c1cccc(=O)c(O)c1 [Hinokitiol],0.993
16,CS(=O)(=O)c1ccc(-c2cnc(NCc3ccco3)n3cnnc23)cc1,0.722
17,Cc1nn(C)cc1-c1nc2c(N3CCN(Cc4ccc(Cl)cc4)CC3)c(Cl)cnc2[nH]1,0.979
18,O=C(Nc1ccccc1-c1cn2c(CN3CCNCC3)csc2n1)c1cnc2ccccc2n1 [SRT 1720 (Hydrochloride)],1.16
19,"O=C(c1ccc(F)c(F)c1Nc1ccc(I)cc1F)N1CC(O)([C@@H]2CCCCN2)C1 [Cobimetinib (GDC-0973, RG7420)]",0.687

row,SMILES,PARP1 L713F-nLuc/akaLuc ratio
1,N#Cc1ccc2[nH]c(O)c(-c3ccc(CN4CCOCC4)cn3)c2c1,0.881
2,CC(=O)c1c(C)cc2cccc(O)c2c1O [Nepodin],0.91
3,Cc1ccc(C(=O)Nc2ccc(Oc3cc4cnn(C)c4cc3-c3cn[nH]c3)c(F)c2)c(=O)n1-c1ccc(F)cc1,1.52
4,CC[C@H](C)C(=O)O[C@H]1C[C@@H](C)C=C2C=C[C@H](C)[C@H](CC[C@@H]3C[C@@H](O)CC(=O)O3)[C@H]21 [Lovastatin],0.643
5,Cc1cccc(CC(=O)N2CCc3c2ccc(-c2cn(C)c4ncnc(N)c24)c3F)n1,1.05
6,N#Cc1c(N2CCCC2)nc(N)c2c(N)nc(N3CCCC3)cc12,1.1
7,CO[C@H]1C[C@@H]2CC[C@@H](C)[C@@](O)(O2)C(=O)C(=O)N2CCCC[C@H]2C(=O)O[C@H]([C@H](C)C[C@@H]2CC[C@@H](OCCO)[C@H](OC)C2)CC(=O)[C@H](C)/C=C(\C)[C@@H](O)[C@@H](OC)C(=O)[C@H](C)C[C@H](C)/C=C/C=C/C=C/1C [Everolimus (RAD001)],0.669
8,O=C(c1cc(Cn2c(=O)[nH]c(=O)c3c(F)cccc32)ccc1F)N1CCN(c2ncccn2)CC1 [Senaparib],3.98 (active)
9,O=S(=O)(c1cccc2cnccc12)N1CCNCC1,0.882
10,CCN(CC)CCCC[C@H](NC(=O)[C@H](CC(C)C)NC(=O)[C@H](C)NC(=O)[C@H](Cc1ccccc1)NC(=O)c1ccc(C(C)(C)C)cc1)C(=O)N[C@@H](CO)C(=O)OC,1.47
11,C[C@H](Nc1ncnc2[nH]cnc12)c1cc2ccc(F)cc2nc1-c1ccccn1,0.767
12,CCN1CCN(Cc2ccc(Nc3ncc(F)c(-c4cc(F)c5nc(C)n(C(C)C)c5c4)n3)nc2)CC1 [Abemaciclib],0.621
13,CC(C)n1cnc2c(NCCc3ccc(O)cc3)nc(-c3csc4ccccc34)nc21 [StemRegenin 1 (SR1)],0.788
14,CCN(CCCOc1ccc2c(Nc3cc(CC(=O)Nc4cccc(F)c4)[nH]n3)ncnc2c1)CCOP(=O)(O)O [Barasertib],1.15
15,C[C@H](NC(=O)/C(C#N)=C/c1cccc(Br)n1)c1ccccc1,0.804
16,Nc1ncnc2c1ncn2[C@@H]1O[C@H](C(=O)N2CCN(CC(=O)Nc3cccc4c3CNC4=O)CC2)[C@@H](O)[C@H]1O [EB-47 (dihydrochloride)],0.793
17,COc1ccccc1C(=O)Nc1cc2c(cc1N1CCCC1)n(C)c(=O)n2C,0.797
18,N#Cc1ccnc(N2C(=O)CC[C@H]2C(=O)N(c2cncc(F)c2)[C@H](C(=O)NC2CC(F)(F)C2)c2ccccc2Cl)c1 [Ivosidenib (AG-120)],0.863
19,CS(=O)(=O)c1ccc(Oc2cc(F)cc(C#N)c2)c2c1C(O)C(F)C2 (stereo not drawn),0.836
